Only some compounds are listed: those with a hit (about 3% of all), similar ones and a draw of the others.
SENP7 inh: inhibitors of human SENP7 protease; recombinant SENP7, Z-RLRGG-aminoluciferin luminescence, 40 min; 330,000 compounds, 1.5% hits; inhibition, % at 5 µM; Q9BQF6;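 active means inhibition above about 50% at the single test dose, limit read from the data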;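 further: plate controls were DMSO with enzyme for no effect and no enzyme buffer wells for full effect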
Target sequence (Q9BQF6 706-1050 limits assumed): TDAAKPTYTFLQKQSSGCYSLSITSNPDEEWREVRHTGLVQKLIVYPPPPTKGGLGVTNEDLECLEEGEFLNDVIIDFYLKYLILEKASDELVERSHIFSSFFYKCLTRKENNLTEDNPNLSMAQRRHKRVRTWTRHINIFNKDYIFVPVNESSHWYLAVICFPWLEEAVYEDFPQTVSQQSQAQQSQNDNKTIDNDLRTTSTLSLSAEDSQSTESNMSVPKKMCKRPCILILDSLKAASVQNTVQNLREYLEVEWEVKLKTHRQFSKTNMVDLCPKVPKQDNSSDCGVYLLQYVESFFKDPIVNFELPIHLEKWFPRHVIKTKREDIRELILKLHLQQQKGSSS
SENP6 inh: SENP6 protease inhibition. 330,000 compounds, 1.8% hits. Q9GZR1. AID 2599. Recombinant SENP6 catalytic domain, aminoluciferin luminescence. inhibition, % at 10 µM;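 active means inhibition above about 50% at the single tested dose, limit read from the data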;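 further: plate controls were DMSO wells with enzyme for no effect and DMSO wells lacking enzyme for full effect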
PPC-1+TRAIL kill: compounds killing PPC-1 cancer cells with TRAIL present (potentiator screen, no TRAIL-free arm); PPC-1 cells + TRAIL, ATPLite viability luminescence; cell killing (% activity), % at 4 µM or 5 µM; 220,000 compounds, 0.41% hits; AID 1443;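 active means cell killing above 50% in the first pass at 4 µM, then a duplicate retest at 5 µM averaging 50% or more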;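 further: plate controls were cells with TRAIL plus DMSO for no effect and medium-only wells lacking cells for full effect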
SENP8 block-1: SENP8 (human) protease inhibition. recombinant SENP8, Nedd8 substrate fluorescence. Q96LD8. inhibition, % at 20 µM. 360,000 compounds, 0.64% hits; in the data active means inhibition mostly above about 40%, no sharp cut-off; inactive means mostly below about 27%
Target sequence (Q96LD8 whole entry, looked up): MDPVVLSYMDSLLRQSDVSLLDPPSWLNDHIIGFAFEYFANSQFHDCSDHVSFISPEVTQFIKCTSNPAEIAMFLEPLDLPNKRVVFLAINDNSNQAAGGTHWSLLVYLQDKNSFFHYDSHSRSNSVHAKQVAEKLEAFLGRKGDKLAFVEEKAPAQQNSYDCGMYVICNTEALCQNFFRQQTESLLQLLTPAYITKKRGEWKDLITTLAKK
SENP8 block-2: SENP8 protease inhibition | Q96LD8 | purified SENP8, Z-RLRGG-aminoluciferin cleavage, luminescence | inhibition, % at 10 µM | 330,000 compounds, 1.2% hits | AID 2540; in the data active means inhibition above about 50%
C8 TRAIL sens: sensitizes caspase-8 expressing cells to TRAIL; 360,000 compounds, 1% hits; AID 624354; NB7+C8 cells + TRAIL, ATPlite viability luminescence; inhibition (viability loss, TRAIL sensitization), % at 10 µM;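 active means compounds causing at least 50% loss of cell viability in the single-dose screen, relative to plate controls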
SENP8 inh conf: SENP8 (human) inhibition, single concentration confirmation. shares compounds with SENP8 block-1. purified SENP8, Nedd8-AMC/pro-Nedd8 cleavage fluorescence, 30 min. inhibition, % at 25 µM. 1,400 compounds, 15% hits. AID 624319; in the data active means inhibition mostly above about 39%, no sharp cut-off; inactive means mostly below about 34%
* = called active by the depositor; . = not tested or not shown.

SMILES | SENP7 inh | SENP6 inh | PPC-1+TRAIL kill | SENP8 block-1 | SENP8 block-2 | C8 TRAIL sens | SENP8 inh conf
CN(C(=S)Nc1ccc(Oc2ccccc2)cc1)c1ccc(O)cc1 | . | . | 39 | 46* | . | 4 | 15
O=S1(=O)NC2c3ccccc3CC2O1 (centres undefined) | 13 | 15 | . | 46* | -3 | -4 | 57*
Cc1noc(C)c1NC(=O)N(C)C[C@H]1OCc2cnnn2CCCC(=O)N([C@@H](C)CO)C[C@H]1C | . | . | . | 8 | . | -4 | .
COc1ccc(-n2ncc3c(N4CCN(c5cccc(C)c5C)CC4)ncnc32)cc1 | 4 | -2 | . | -50 | 2 | 9 | .
COC(=O)c1c(SCC(=O)Nc2ccc(C)c(C)c2)nc(=O)[nH]c1C | -4 | -1 | 0 | 44* | 1 | 6 | 4
CCCCOC(=O)C1=C(C)NC2(O)c3ccccc3C(=O)C12O (centres undefined) | 1 | 7 | 15 | 46* | 3 | 3 | 65*
O=[N+]([O-])c1ccc(Nc2ccccc2)c2nonc12 | 1 | -3 | . | 49* | -9 | -6 | 17
Cc1ccc(N2C(=O)[C@@H]3[C@H](C2=O)C2c4ccccc4C=CN2[C@@H]3C(=O)c2ccco2)cc1 (some centres undefined) | . | . | -1 | 49* | . | -6 | 89*
CC(C)(C)C(=O)NCCCc1nc2ccccc2n1CCCOc1ccc(Cl)cc1 | 6 | -14 | 16 | 41* | -2 | 4 | 25
CCSc1nc(N)nc2c1ncn2C1OC(CO)C(O)C1O (centres undefined) | . | . | . | -58 | . | -2 | .
CC1(c2ccc(Cl)cc2)NC(=O)N(CC(=O)N2CCN(C(=O)c3cccs3)CC2)C1=O (centres undefined) | . | . | . | 2 | . | -9 | .
COc1cc(-c2cc(=O)c3c(O)cc(O)cc3o2)ccc1O | 32 | 41 | -10 | 56* | 24 | -21 | 16
CC(C)CNC(=O)COC(=O)c1n[nH]c2ccccc12 | 9 | -6 | 10 | -12 | 9 | 7 | .
CCOC(=O)/C(=C\c1ccc([N+](=O)[O-])o1)NC(=O)c1ccccc1 | 10 | -16 | 5 | 42* | -4 | 14 | 22
CCC(C)n1c(SCC(=O)N(CC)c2c(N)n(Cc3ccccc3)c(=O)[nH]c2=O)nc2ccccc2c1=O (centres undefined) | . | . | . | 2 | . | -11 | .
CCOc1ccc(NC(=O)c2ccc3[nH]c(=O)c(=O)[nH]c3c2)cc1 | -5 | -10 | . | -3 | -3 | -16 | .
O=C1c2cc(F)ccc2-n2c1nc1ccccc1c2=O | 24 | 43 | . | 42* | 19 | 55* | 60*
Cc1cccc(C(=O)O/N=C(\N)c2ccc(Cl)cc2)c1 | 50 | 25 | . | 13 | 22 | 34 | .
CC1CCC(=NNc2ccc(C(F)(F)F)cc2[N+](=O)[O-])CC1 (centres undefined) | -4 | -11 | 15 | 43* | -4 | -6 | 26
Cn1c(C(=O)N2CCN(c3ccc(Cl)cc3)CC2)cc2c(=O)[nH]c3ccccc3c21 | 5 | 0 | -19 | -57 | 7 | 14 | .
Cc1cc(=O)n(-c2ccc(C(=O)O)cc2)[nH]1 | 1 | 6 | 15 | 20 | -4 | -4 | .
CCOC(=O)c1cccc(NC(=O)Nc2ccc(OCC)cc2)c1 | -10 | -44 | 20 | -2 | -17 | 35 | .
CNc1nc(Oc2ccc(=O)n(C)n2)nc(N2CCOCC2)n1 | 5 | 11 | 11 | 44* | 1 | 0 | 1
CN(CC(=O)Nc1cccc(F)c1)CC(=O)Nc1ccc(Cl)cc1[N+](=O)[O-] | 10 | 13 | -2 | 42* | -2 | 1 | 16
c1ccc(Sc2ccccn2)cc1 | -9 | -16 | . | 40* | -4 | 10 | 15
SMILES | SENP7 inh | SENP6 inh | PPC-1+TRAIL kill | SENP8 block-1 | SENP8 block-2 | C8 TRAIL sens | SENP8 inh conf
C/C(=N\NC(=O)c1ccccn1)c1ccc(Cl)cc1 | 26 | 42 | 27 | 55* | 41 | 61* | 6
CC(=O)Nc1ccc(S(=O)(=O)N2CCN(C(=O)CCC3CCCC3)CC2)cc1 | -7 | 2 | 4 | 46* | -5 | -15 | 11
c1ccc(Nc2cc(Nc3ccccc3)[nH]n2)cc1 | 7 | -19 | 4 | 55* | -12 | -5 | 40
Cc1cccc(-n2nc3c(c2NC(=O)C2CC2)CS(=O)(=O)C3)c1C | 12 | -22 | . | 18 | -8 | 1 | .
C[C@@H]1C=C(C(=O)N2CCOCC2)O[C@H](OCc2ccc(CO)cc2)C1 | 3 | -26 | 9 | 13 | -5 | -2 | .
Nc1ncc([N+](=O)[O-])c(Oc2ccccc2F)n1 | -3 | -46 | 5 | 49* | 0 | -5 | 9
COc1cccc(NC(=O)Cc2nnc(SCC(=O)NC3CCCC3)n2C)c1 | -5 | -38 | . | 5 | -9 | -9 | .
CCn1c(Cc2ccccc2)nnc1SCC(=O)Nc1ccccc1O | -5 | -12 | -24 | 13 | -6 | 24 | .
O=C(c1ccc2c(c1)OCO2)N1CCN(S(=O)(=O)c2ccc(Br)cc2Cl)CC1 | -10 | -8 | . | 4 | -17 | -1 | .
CN1C2=CC=CC=CC2=[N+](C)C12C=CC(=[N+]([O-])[O-])C=C2[N+](=O)[O-] (centres undefined) | 13 | 16 | -21 | 53* | 4 | -2 | 26
COc1ccc(CNC(=O)C2CCCN(c3nccc(C)n3)C2)cc1 (centres undefined) | -5 | -11 | 26 | -53 | -3 | 1 | .
CCN(CC)CC(=O)Nc1ccc2c(c1)N(C(=O)CN(CC)CC)c1ccccc1CC2 | 7 | 7 | 12 | 40* | 4 | -4 | 55*
CCOc1ccc(S(=O)(=O)N2CCCC(C(=O)NCC3CCCO3)C2)cc1Cl (centres undefined) | -4 | 0 | . | 11 | -6 | -2 | .
CCOc1ccc(S(=O)(=O)N2CCOCC2)cc1NC(=O)CSC(=S)N1CCCC1 | -2 | -4 | . | 13 | 9 | 5 | .
CCc1[nH]nc(C(=O)NC2CCCN(Cc3ccccc3F)C2)c1C (centres undefined) | 2 | -13 | . | 9 | 1 | 10 | .
Cc1onc(-c2c(F)cccc2Cl)c1C(=O)Nc1cccc(S(=O)(=O)NCc2ccco2)c1 | -13 | -7 | 29 | 6 | -5 | -5 | .
CSc1ccc(/C=N/NC(=O)c2ccccc2Cl)cc1 | 6 | -40 | 8 | -53 | -11 | 21 | .
O=C(c1ncn(Cc2ccccc2)c1C(=O)N1CCc2ccccc2C1)N1CCc2ccccc2C1 | -1 | -8 | . | 52* | -8 | 4 | 58*
O=C1c2cccc3cccc(c23)C(=O)C1(O)O | -3 | 17 | . | 52* | 9 | -15 | 40
c1ccc(CN=C(NCc2ccccc2)NCc2ccccc2)cc1 | . | . | . | 1 | . | 22 | .
CCn1nccc1NC(=O)c1csc([C@@H]2C[C@H](O)[C@@H](CO)O2)n1 | . | . | . | 23 | . | -16 | .
